Data on 29 compounds can be found in PubChem BioAssay (NCATS).

Results filed as inconclusive are left out. Unmarked numbers belong to inactive results. Active and inactive are the calls of the source. The call rests on the fitted dose curve; in most records, active means well fitted inhibition curve with a large enough effect; inconclusive means small, poorly fitted or top-dose-only effect; inactive means flat fitted curve, though single readings scatter.
Potency means the concentration at half of the fitted maximal effect.

The assay deals with AS120. Description: qHTS profiling for inhibitors of Plasmodium falciparum proliferation (AID 504749). Further: nearly all actives have a fitted effect of over 60% in size.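 On activity, negative = inhibition: 0% = DMSO vehicle and full inhibition = artemisinin control.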 Particulars: P. falciparum in erythrocytes, SYBR Green DNA, 72 h; series mostly up to 28.7 µM; activity, negative = inhibition: at the top concentration. The method, boiled down:
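Fluorescence of SYBR Green-bound parasite DNA, read at 485/535 nm, served as the growth measure. Infected erythrocytes were cultured with compound 72 h; artemisinin (0.29 uM) and DMSO wells defined the normalization range.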
In general terms: qHTS replaces the single test concentration by a dilution series.
As for `CC(C)OC(=O)C(C(=O)OC(C)C)=C1SC=CS1`, the “activity, negative = inhibition” value is -2.27%.

As for `CC[C@H](NC(C)C)[C@H](O)c1ccc(O)c2[nH]c(=O)ccc12`, the “activity, negative = inhibition” value was 9.76%.

Regarding `NC(=O)c1cccnc1`, the “activity, negative = inhibition” value was 5.57%.

Turning to `Cc1ccnc2c1NC(=O)c1cccnc1N2C1CC1`, the “activity, negative = inhibition” value is 10%.

As to `O=P(O)(O)C(O)(Cc1cccnc1)P(=O)(O)O`, the “activity, negative = inhibition” value was 13.2%.

In the case of `CCc1c2c(nc3ccc(OC(=O)N4CCC(N5CCCCC5)CC4)cc13)-c1cc3c(c(=O)n1C2)COC(=O)[C@]3(O)CC`, the “activity, negative = inhibition” value is 6.07%.

Regarding `C#CCN[C@@H]1CCc2ccccc21`, the “activity, negative = inhibition” value is 12.8%.

On to `CNS(=O)(=O)Cc1ccc2[nH]cc(CCN(C)C)c2c1`, for which the “activity, negative = inhibition” value is 1.14%.

In the case of `Cc1noc(NS(=O)(=O)c2ccc(N)cc2)c1C`, the “activity, negative = inhibition” value is 0.27%.

Take `COc1c(N2CCNC(C)C2)c(F)cc2c(=O)c(C(=O)O)cn(C3CC3)c12` (centres undefined): the “activity, negative = inhibition” value was -13.7%.

Regarding `CCCN[C@H]1CCc2nc(N)sc2C1`, the “activity, negative = inhibition” value was 1.51%.

For `CN1CCN(c2c(F)cc3c(=O)c(C(=O)O)cn4c3c2OCN4C)CC1`, the “activity, negative = inhibition” value is 6.76%.

For `COc1cc(NCc2ccc3nc(N)nc(N)c3c2C)cc(OC)c1OC`, the Potency is 1000 nM (active).

With `Cc1cccc(Nc2ccncc2S(=O)(=O)NC(=O)NC(C)C)c1`, the “activity, negative = inhibition” value was -0.807% [at 12.8 µM].

On to `CC1=NN(c2ccccc2)C(=O)C1`, for which the “activity, negative = inhibition” value was -6.93%.

Turning to `CCN(C)C(=O)Oc1cccc([C@H](C)N(C)C)c1`, the “activity, negative = inhibition” value was -2.98%.

As to `CN(C)c1ccc(C(=C2C=CC(=[N+](C)C)C=C2)c2ccc(N(C)C)cc2)cc1`, the Potency was 447 nM (active).

On to `NCCCC(O)(P(=O)(O)O)P(=O)(O)O`, for which the “activity, negative = inhibition” value was 12.9%.

`COc1ccc(C(=O)CC(=O)c2ccc(C(C)(C)C)cc2)cc1`: the “activity, negative = inhibition” value is 5.21%.

Consider `Cn1nnc2c(C(N)=O)ncn2c1=O`, for which the “activity, negative = inhibition” value is 3.02%.

In the case of `O=NN(CCCl)C(=O)NC1CCCCC1`, the “activity, negative = inhibition” value was 6.73%.

With `Cc1nnc(NS(=O)(=O)c2ccc(N)cc2)s1`, the “activity, negative = inhibition” value was -2.28%.

Regarding `Cc1ncc([N+](=O)[O-])n1CCO`, the “activity, negative = inhibition” value was 0.188%.

On to `CCOCC(O)COc1ccc(NC(=O)CC[S+](C)C)cc1` (centres undefined), for which the “activity, negative = inhibition” value was 13.5%.

Take `CCOc1cc(N)c(Cl)cc1C(=O)NCC1CN(Cc2ccc(F)cc2)CCO1` (centres undefined): the Potency is 8910 nM (active).

Turning to `S=P(N1CC1)(N1CC1)N1CC1`, the “activity, negative = inhibition” value is -8.65%.

Consider `COc1cnc(NS(=O)(=O)c2ccc(N)cc2)nc1`, for which the “activity, negative = inhibition” value was 12.1% [at 12.8 µM].

With `CC[C@H](C)C(=O)O[C@H]1C[C@@H](C)C=C2C=C[C@H](C)[C@H](CC[C@@H]3C[C@@H](O)CC(=O)O3)[C@H]21`, the “activity, negative = inhibition” value was -13.2%.

For the compound `CCCc1cc(C(N)=S)ccn1`, the “activity, negative = inhibition” value was 10.3%.
